# Sampled rows, rich in hits. Any-hit rate of the full collection: about 9.3%.
# VACV mCherry inh: inhibitors of vaccinia virus infection (mCherry reporter signal); Vaccinia virus mCherry reporter infection, fluorescence; Potency, µM (doses to about 36.5 µM), inactives show top-dose activity change, negative = inhibition, usual class: inhibitors; 0.63% of 310,000 active; calls by dose curve; tested in A549 cells; note: potency is the fitted concentration of half-maximal effect; nearly all actives have a fitted effect of over 35% in size
# Sm TGR block: S. mansoni TGR enzyme inhibition. Q962Y6. 3% of 360,000 active. purified TGR, DTNB reduction, TNB absorbance 405 nm. Potency, µM (titrated, usually from 114 µM), for inactives: at the top dose activity change, negative = inhibition, most hits filed as inhibitors; note: potency is the fitted concentration of half-maximal effect; nearly all actives have a fitted effect of over 60% in size
#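 First, TGR (20 nM dispensed) and NADPH were mixed with compound. Second, a 15 min room-temperature incubation followed. Third, further NADPH and then DTNB were added to start the reaction. Finally, TNB absorbance was monitored kinetically.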
# FMDV antiviral: blocks foot and mouth disease virus; FMDV antiviral cell-based qHTS; Potency, µM (titrated, usually from 57.9 µM), for inactives: top-dose activity change, negative = inhibition, actives largely listed as inhibitors; 1.2% of 410,000 active; calls by dose curve; tested in HEK293T cells; note: read-out not given here; potency is the fitted concentration of half-maximal effect; nearly all actives have a fitted effect of over 45% in size
# VACV Venus inh: inhibitors of vaccinia virus (Venus reporter); Vaccinia virus Venus reporter expression, fluorescence; Potency, µM (doses to about 36.5 µM), for the others: at the highest dose activity change, negative = inhibition, most hits filed as inhibitors; 0.46% of 330,000 active; AID 720580; calls by dose curve; tested in A549 cells; note: potency is the fitted concentration of half-maximal effect; nearly all actives have a fitted effect of over 30% in size
# HCV inh: inhibitors of hepatitis C virus infection; Huh7.5.1 HCVcc-Cre infection, luciferase reporter, 44 h; Potency, µM (doses to about 41.8 µM), inactives show top-dose activity change, negative = inhibition, usual class: inhibitors; 3.4% of 340,000 active; note: potency is the fitted concentration of half-maximal effect
#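 After 44 h co-culture of compound, cells and HCVcc-Cre (~0.5 moi), substrate is added for 15 min at room temperature and luciferase measured over 15 sec. Cells were seeded at 1,000/well and pre-cultured 4 h.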
# HCMV antiviral: blocks human cytomegalovirus replication; HFF cells, HCMV-luciferase reporter, 72 h; stronger effect = lower value; activity change, negative = inhibition, % at 57.5 µM; 4.5% of 410,000 active; AID 1259415; in the data active = activity change below about -60%; inconclusive = no clear call, values can overlap the other calls; inactive = above about -39%
#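 Two-dose cell screen: HFF monolayers treated with compounds and infected with luciferase-expressing HCMV at 1 PFU/cell, 72 h at 37C, then lysed for luciferase measurement.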
# * marks the source's active call; other numbers are inactive results; i = inactive; ? = inconclusive; nt = no result given; + = active, no number; [ ] = remark or other dose. Unless noted, calls come from the whole dose curve; as a rule, active = well fitted curve in the direction sought with a large enough effect; inconclusive = small, poorly fitted or top-dose-only effect, or another doubt; inactive = no such curve, though single readings can be large; an effect the other way counts as inactive or inconclusive. % is set by controls: 0 for no effect and ±100 for the full control effect.
SMILES,VACV mCherry inh,Sm TGR block,FMDV antiviral,VACV Venus inh,HCV inh,HCMV antiviral
CCc1cc(=O)oc2cc(OC(C)C(=O)NCC(O)c3ccccc3)c(Cl)cc12 (stereo not given),nt,-5%,-22%,nt,?,-36
O=C(O)C1C2C=CC(O2)C1C(=O)Nc1ccc(S(=O)(=O)N2CCc3ccccc32)cc1 (stereo not given),nt,14µM*,10%,nt,19%,-27
Cc1ccc(NS(=O)(=O)c2ccc(-n3cccn3)cc2)cc1C,-29%,-6%,14%,-14%,?,-93*
Cn1c2ccccc2c(=O)c2c(=O)n(Cc3ccco3)c(-c3ccc(F)cc3)nc21,1%[7.34 µM],40µM*,-14%,-4%[7.34 µM],-22%,-32
N#Cc1c([N+](=O)[O-])cc([N+](=O)[O-])cc1S(=O)(=O)Cc1ccccc1,?,0.35µM*,28µM*,?,10µM*,-99*
Cc1ccccc1Nc1nnc(-c2ccc(C)c(S(=O)(=O)N3CCOCC3)c2)c2ccccc12,-2%,-1%,?,-13%,nt,-9
CCN(CC)C(=O)CSc1nc2sc3c(c2c(=O)n1CCCOC)CCC3,-13%,-27%,-12%,-11%,-20%,-76*
COc1ccc2c(c1)Sc1ccccc1N2,3%,22µM*,21%,2%,?,-81*
COc1ccc(OC)c(S(=O)(=O)N2CCc3ccccc32)c1,i,6%,14%,-21%,2%,4
COc1cc2c(cc1OC)C1=C(C#N)COCN1CC2,-9%,20µM*,-7%,-9%,-10%,?
COc1cc(OC)c(C=CC(=O)c2ccccc2O)c(OC)c1,?,nt,41%,?,?,-64*
CCOC(=O)CN1CCC(c2cc(-c3ccc(Cl)cc3)n[nH]2)CC1,nt,-8%,-18%,nt,-18%,-3
Cc1cc(-n2c(C)cc(C(=O)CSc3nc(N)cc(=O)[nH]3)c2C)no1,-2%[7.34 µM],1%,?,0%[7.34 µM],?,?
CCCCC(CC)CN=C(N)NC(N)=NCCCCCCN=C(N)NC(N)=NCC(CC)CCCC (stereo not given),?,-18%,?,10µM*,?,nt
CC(=O)OCC1=C(C(=O)O)N2C(=O)C(NC(=O)Cc3cccs3)C2SC1 (stereo not given),-12%,nt,-12%,3%,nt,nt
COc1cccc(-c2nn(C)c3sc(C(=O)NCc4ccc(C)o4)cc23)c1,?,8.9µM*,-9%,?,2.8µM*,14
COc1ccccc1Nc1nnc(Cc2ccccc2)c(=O)[nH]1,i,2%,-9%,2%,-12%,4
O=C(NCc1cccs1)[C@@H]1CSC2c3ccccc3C(=O)N21 (stereo not given in full),nt,18%,-5%,-4%,-5%,-18
CCOC(=O)C1CCN(S(=O)(=O)c2c(C(=O)N3CCCCC3)c(C)n(C)c2C)CC1,i,4%,8%,-6%,24%,?
Cc1ccnc2nc(C(=O)OCC(=O)c3ccc(Cl)cc3)nn12,nt,-24%,7%,nt,19%,-19
CCOC(=O)c1[nH]c2ccccc2c1NC(=O)c1c(F)cccc1F,-7%,-8%,-11%,-4%,nt,-2
CCn1c(=O)n(CC)c2cc(N3CCCC3)c(NC(=O)c3cccc(Cl)c3)cc21,?,-26%,?,4%[7.34 µM],6.3µM*,-21
CCOC(=O)Cc1csc(NC(=S)NC(=O)c2cc(OC)c(OC)c(OC)c2)n1,nt,-10%,?,nt,-10%,26
COC(=O)c1cc(NS(=O)(=O)c2cccs2)cc(NS(=O)(=O)c2cccs2)c1,i,-1%,15%,-5%,3%,-21
CC(=O)c1cc2c(cc1NC(=O)CCn1cccc1)OCO2,nt,35µM*,-13%,-2%,-16%,1
SMILES,VACV mCherry inh,Sm TGR block,FMDV antiviral,VACV Venus inh,HCV inh,HCMV antiviral
O=C(c1ccc(N2CCN(C3CC(=O)N(Cc4cccs4)C3=O)CC2)cc1)c1cccnc1 (stereo not given),-3%,-26%,?,-20%,13µM*,-39
Oc1ccc(C[C@@H](CN2CCCC2CN2C(=S)NC[C@@H]2Cc2ccccc2)N2C[C@H](Cc3ccccc3)N(CC3CCCCCC3)C2=S)cc1 (stereo not given in full),-19%,nt,-17%,-14%,nt,-5
O=c1c(S(=O)(=O)c2ccccc2)cn(Cc2ccccc2)c2cc(N3CCOCC3)c(F)cc12,-6%,2%,-8%,-16%,nt,-27
COc1ccc(C2CCCN2C(=O)Nc2ccc(Cl)cc2)cc1OC (stereo not given),i,3%,-8%,-21%,?,-72*
CCN(CC)c1ccc(/C=N/Nc2ccc(C)cc2)c(O)c1,-19%,4µM*,7%,-1%,3%,-20
Cc1ccc(NC(=O)Cn2c(=O)oc3ccccc32)cc1C,-20%,-5%,10%,-15%,11%,18
CCn1ncc(CN2CCC(Oc3ccc(C(=O)N4CCCC4)cc3)CC2)c1C,-3%,2%,-7%,-12%,12%,10
CCOc1ccc(NC(=O)CSc2nc3cccnc3n2CCOC)cc1,i,0%,-17%,-21%,-6%,-9
COc1ccc(/C=C2\SC(=S)N(CCC(=O)Nc3ccccc3C(=O)O)C2=O)cc1,-8%,-8%,-10%,-3%,25%,-28
CC1CN(CCCCSc2ccccc2)CC(C)O1 (stereo not given),nt,-22%,2%,nt,9%,9
CCC(Oc1ccc(F)cc1)C(=O)Nc1nc(-c2ccc(F)cc2)ns1 (stereo not given),?,42%,-19%,?,nt,-98*
CN1CCN(C(=O)CCn2c(=O)c3cccn3c3cccnc32)CC1,-7%,0%,-5%,-7%,16%,+
N=c1sccn1CC(=O)Nc1ccc(S(=O)(=O)N2CCOCC2)cc1,?,8%,-2%,-27%,7%,-63*
CC(CN1CCCCC1)OC(=O)c1ccc(Cl)cc1 (stereo not given),nt,4%,-16%,-5%,18%,4
Nc1[nH]n2c(=O)cc(-c3ccccc3)nc2c1N=Nc1ccc(S(N)(=O)=O)cc1,-1%,3%,-5%,-6%,1%,-9
COc1ccc(-n2c(N3CCN(C)CC3)nc3sc4c(c3c2=O)CCCCC4)cc1,nt,6%,9%,nt,13µM*,-20
O=S(=O)(c1cccc2nsnc12)N1CCCCC1,nt,-4%,-11%,nt,?,11
O=c1[nH]c(=O)n(-c2ccccc2)c2c1C(C(F)(F)F)(C(F)(F)F)N=C(C1CCCCC1)N2,-12%,6%,?,-4%,13%,-4
COc1ccc(C2C(C#N)=C(C)NC3=C2S(=O)(=O)c2ccccc23)cc1 (stereo not given),nt,10%,-14%,nt,13%,-108*
CCCCn1nc2cc(C(=O)NC3CCCc4ccccc43)ccc2c1OCC (stereo not given),?,-13%,29%,-25%,1.8µM*,?
